According to PubChem BioAssay (Tox21):
Values joined by “and” are separate entries in the source; they are usually repeats but may differ in a detail not shown here. Equal values may be shown once. Results filed as inconclusive are left out. A call without a number means that no potency is given here. Where a structure was tested more than once in an assay, its records may differ in their call. Active and inactive are the calls of the source. Unless noted, the call rests on the fitted dose curve; in most records, active means well fitted curve in the direction sought with a large enough effect in the repeat runs; inconclusive means weak or mixed curves; inactive means no such curve, though single readings can be large; an effect the other way counts as inactive or inconclusive.

Tests used:
[1] = qHTS assay to identify small molecule antagonists of the thyroid receptor (TR) signaling pathway - cell viability counter screen (AID 743064); conditions: GH3.TRE-Luc viability, CellTiter-Fluor, 24 h; series mostly up to 70.3 µM; further: nearly all actives have a fitted effect of over 50% in size; further: potency means the concentration at half of the fitted maximal effect
How it was run: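 Same-well viability check: GH3.TRE-Luc cells stimulated with 1 nM T3 alongside test compound for 23.5 h, followed by CellTiter-Fluor fluorescence.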

[2] = test system: thyroid hormone receptor (rat, GH3 cells); experiment: qHTS assay to identify small molecule agonists of the thyroid receptor (TR) signaling pathway (AID 743066; calls by dose curve); conditions: GH3.TRE-Luc cells, TR agonist luciferase, 24 h; series mostly up to 83.9 µM
[3] = target: Estrogen receptor (Homo sapiens) (UniProt P03372); experiment: qHTS assay to identify small molecule antagonists of the estrogen receptor alpha (ER-alpha) signaling pathway (AID 743069; active means well fitted curve in the direction sought with a large enough effect in the signal ratio in the repeat runs, not every such curve was filed as active; the % refers to the signal ratio); conditions: HEK293 ER-alpha-UAS-bla, beta-lactamase ratio, antagonist mode; series mostly up to 69.4 µM
Sequence of Estrogen receptor (Homo sapiens) (P03372 whole entry, looked up): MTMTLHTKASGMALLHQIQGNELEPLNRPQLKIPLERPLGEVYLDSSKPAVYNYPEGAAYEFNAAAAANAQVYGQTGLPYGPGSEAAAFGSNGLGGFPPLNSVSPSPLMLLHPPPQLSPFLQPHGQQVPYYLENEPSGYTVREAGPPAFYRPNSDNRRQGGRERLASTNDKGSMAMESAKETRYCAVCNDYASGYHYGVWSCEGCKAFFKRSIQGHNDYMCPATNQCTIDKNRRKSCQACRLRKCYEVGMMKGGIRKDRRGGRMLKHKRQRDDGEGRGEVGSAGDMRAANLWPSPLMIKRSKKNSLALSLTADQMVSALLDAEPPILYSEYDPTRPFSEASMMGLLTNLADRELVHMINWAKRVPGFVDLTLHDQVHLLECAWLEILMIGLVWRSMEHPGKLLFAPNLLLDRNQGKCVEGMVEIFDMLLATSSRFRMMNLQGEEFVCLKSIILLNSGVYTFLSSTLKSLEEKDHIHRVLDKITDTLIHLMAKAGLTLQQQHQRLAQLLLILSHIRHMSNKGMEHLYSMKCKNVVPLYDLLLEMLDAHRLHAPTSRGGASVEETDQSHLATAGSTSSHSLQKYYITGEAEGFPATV
How it was run: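 Compound effects are measured against 17beta-estradiol stimulation in HEK293 cells with a UAS-controlled beta-lactamase reporter for ER-alpha. Exposure lasts 18 hr at 37C; LiveBLAzer B/G FRET substrate follows for 2 hr at room temperature.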

[4] = qHTS assay to identify small molecule antagonists of the estrogen receptor alpha (ER-alpha) signaling pathway - cell viability counter screen (AID 743074; calls by dose curve;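 further: HEK293 cells carrying ER-alpha-UAS-bla reporter stimulated with 17beta-estradiol; nearly all actives have a fitted effect of over 45% in size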; further: potency means the concentration at half of the fitted maximal effect); conditions: ERalpha-bla HEK293 viability, CellTiter-Glo luminescence, 18 h; series mostly up to 69.4 µM
[5] = target: Estrogen receptor (Homo sapiens) (UniProt P03372); experiment: qHTS assay to identify small molecule agonists of the estrogen receptor alpha (ER-alpha) signaling pathway using the BG1 cell line (AID 743079); conditions: BG1Luc4E2 cells, ERE-luciferase agonist, 22 h; series mostly up to 70.3 µM; further: nearly all actives have a fitted effect of over 20% in size; further: potency means the concentration at half of the fitted maximal effect
[6] = qHTS assay to identify small molecule antagonists of the estrogen receptor alpha (ER-alpha) signaling pathway using the BG1 cell line (AID 743080; calls by dose curve;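 further: BG1 cells stimulated with 17beta-estradiol alongside compound; nearly all actives have a fitted effect of over 25% in size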; further: potency means the concentration at half of the fitted maximal effect); conditions: BG1Luc4E2 ERE-luciferase antagonist mode, luminescence; series mostly up to 70.3 µM
How it was run: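 Luciferase inhibition measured with ONE-Glo after 30 min at RT in BG1Luc4E2 cells given test compounds and 17beta-estradiol for 21.5 h at 37 C; CellTiter-Fluor viability read in the same wells beforehand.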

[7] = qHTS assay to identify small molecule antagonists of the estrogen receptor alpha (ER-alpha) signaling pathway using the BG1 cell line - cell viability counter screen (AID 743081); conditions: BG1Luc4E2 viability, CellTiter-Fluor, 22 h; series mostly up to 70.3 µM;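 further: compound given together with 17beta-estradiol as the ER stimulus; nearly all actives have a fitted effect of over 45% in size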; further: potency means the concentration at half of the fitted maximal effect
Aromatase (Homo sapiens) = Aromatase (Homo sapiens) (UniProt P11511); experiment: qHTS assay to identify aromatase inhibitors (AID 743083); conditions: MCF-7 aro ERE, testosterone-driven ERE luciferase, 24 h; series mostly up to 70.3 µM; further: nearly all actives have a fitted effect of over 55% in size; further: potency means the concentration at half of the fitted maximal effect
Sequence of Aromatase (Homo sapiens) (P11511 whole entry, looked up): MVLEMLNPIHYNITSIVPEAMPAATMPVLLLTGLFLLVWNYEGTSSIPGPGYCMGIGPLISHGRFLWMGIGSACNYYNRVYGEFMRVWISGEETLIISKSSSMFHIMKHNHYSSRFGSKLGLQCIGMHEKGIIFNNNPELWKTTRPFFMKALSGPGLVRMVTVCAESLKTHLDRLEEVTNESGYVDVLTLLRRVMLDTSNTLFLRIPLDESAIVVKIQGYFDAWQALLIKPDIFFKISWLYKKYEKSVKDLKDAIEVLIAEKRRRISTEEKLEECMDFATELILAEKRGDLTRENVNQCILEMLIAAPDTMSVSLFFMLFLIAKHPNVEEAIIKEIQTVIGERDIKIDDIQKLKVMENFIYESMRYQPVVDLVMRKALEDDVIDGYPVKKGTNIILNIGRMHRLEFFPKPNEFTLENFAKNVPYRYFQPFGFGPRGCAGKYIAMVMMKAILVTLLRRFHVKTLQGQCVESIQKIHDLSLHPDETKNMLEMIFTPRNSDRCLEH

[8] = qHTS assay to identify small molecule antagonists of the thyroid receptor (TR) signaling pathway (AID 743065); conditions: GH3.TRE-Luc, T3-stimulated luciferase inhibition, 23.5 h; series mostly up to 70.3 µM; further: nearly all actives have a fitted effect of over 55% in size; further: potency means the concentration at half of the fitted maximal effect
How it was run: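 Antagonism measured as loss of luciferase signal in GH3 cells stably carrying a TRE-luciferase reporter, co-treated with compound and T3 (1 nM final) for 23.5 h at 37 C. Viability was read in the same well by CellTiter-Fluor.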

[9] = target: Estrogen receptor (Homo sapiens) (UniProt P03372); experiment: qHTS assay to identify small molecule agonists of the estrogen receptor alpha (ER-alpha) signaling pathway (AID 743075; calls by dose curve); conditions: HEK293 ER-alpha-UAS-bla, beta-lactamase FRET ratio, 18 h; series mostly up to 70.1 µM

SMILES | Potency [1] | outcome [2] | Potency [3] | Potency [4] | Potency [5] | Potency [6] | Potency [7] | Potency (Aromatase (Homo sapiens)) | Potency [8] | Potency [9]
CCCCCCCCCCCC(=O)OCC(C)OC(=O)CCCCC(=O)O (centres undefined) | inactive | inactive | inactive | inactive | inactive | inactive | inactive | inactive |  | 
CCOC(=O)c1ccc(C2CCC(NC[C@H](O)COc3ccc(O)c(NS(C)(=O)=O)c3)CC2)cc1 (some centres undefined) | 39.9 µM (active) |  |  |  |  |  | inactive |  | 28.3 µM (active) | 
O=C(Nc1ccc2c(O)c(N=Nc3ccc(N=Nc4ccc(S(=O)(=O)O)cc4)cc3)c(S(=O)(=O)O)cc2c1)c1ccccc1 | 30.6 µM (active) | inactive | inactive | inactive |  |  | 27.3 µM (active) |  |  | inactive
O=C1CCCCCCCCCCCCCCCO1 | inactive | inactive |  | inactive | inactive | inactive | inactive | inactive |  | inactive
NC(=O)c1cccc([N+](=O)[O-])c1 | inactive | inactive | inactive | inactive | inactive | inactive | inactive | inactive |  | inactive
CC(C)CCOC(=O)/C=C/c1ccccc1 | inactive | inactive | inactive |  | 24.4 µM (active) |  | inactive | inactive |  | inactive
[Cu+] | inactive | inactive | inactive | inactive |  |  | inactive |  |  | inactive
O=C1CCc2ccc(OCCCCN3CCN(c4cccc(Cl)c4Cl)CC3)cc2N1 | 11.9 µM (active) |  |  | 23.9 µM (active) |  |  |  | inactive | 11.9 µM (active) | 
NC(=S)NC(N)=S | inactive | inactive | inactive | inactive | inactive | inactive | inactive | inactive |  | inactive
FC(F)(F)c1cccc(Cl)c1 | inactive | inactive | inactive | inactive | inactive | inactive | inactive | inactive |  | inactive
CCCCC/C=C\C/C=C\CCCCCCCC(=O)O | inactive | inactive | inactive | inactive | inactive | inactive | inactive | inactive |  | inactive
Cc1cc(C(C)(C)C)cc(C)c1CC1=NCCN1 | inactive | inactive | inactive | inactive | inactive | inactive | inactive | inactive |  | inactive
CCCCCCCCCCCCOCCOCCOCCOCCOCCOCCOCCOCCOCCO | 9.44 µM (active) |  |  | 10.7 µM (active) |  | 5.96 µM (active) | 23.7 µM (active) | 10.6 µM (active) | 8.41 µM (active) | inactive
CN1CCCCC1CCN1c2ccccc2Sc2ccc(S(C)=O)cc21 (centres undefined) | inactive and 13.3 µM (active) | inactive | inactive | inactive | inactive | inactive | inactive | inactive |  | inactive
O=S(=O)(O)c1ccc(N=Nc2c(O)ccc3ccccc23)cc1 | 30.6 µM (active) | inactive | inactive | inactive | inactive |  | 27.3 µM (active) |  |  | inactive
CCCCCc1ccc(Cl)cc1 | inactive | inactive | inactive | inactive | inactive | inactive | inactive | inactive |  | inactive
COc1cccc2c1C(=O)c1c(O)c3c(c(O)c1C2=O)C[C@@](O)(C(C)=O)C[C@@H]3O[C@H]1C[C@H](N)[C@H](O)[C@H](C)O1 | 1.06 µM (active) and 218 nM (active) |  |  | inactive |  |  | 21.1 µM (active) and 27.5 µM (active) | 3.76 µM (active) and 615 nM (active) |  | 
Cc1c2ccccc2c(C)c2c1ccc1ccccc12 | 27 µM (active) and 13.7 µM (active) |  |  |  | 30.3 µM (active) | 67.9 nM (active) and 486 nM (active) | inactive | inactive and 27.3 µM (active) |  | 
CNC(=O)c1ccccc1Sc1ccc2c(/C=C/c3ccccn3)n[nH]c2c1 | inactive | inactive |  |  |  |  |  | inactive |  | 
C=CC(C)(CCC=C(C)C)OC=O (centres undefined) |  | inactive | inactive | inactive | inactive | inactive | inactive | inactive | inactive | inactive
CN(C)C(=O)COC(=O)Cc1ccc(OC(=O)c2ccc(N=C(N)N)cc2)cc1 | inactive | inactive |  | inactive |  |  | inactive |  |  | 
C[Si](Cl)(c1ccccc1)c1ccccc1 |  | inactive | inactive | inactive | inactive | inactive | inactive |  | inactive | inactive
CCOC(=O)NNc1ccc(N(CC)CC(C)O)nn1 (centres undefined) | inactive |  | inactive | inactive | inactive | inactive | inactive | inactive |  | inactive
CC1(C)CC(O)CC(C)(C)N1 |  | inactive | inactive | inactive | inactive | inactive | inactive | inactive | inactive | inactive
CCO[Si](OCC)(OCC)OCC | inactive |  | inactive | inactive | inactive | inactive | inactive | inactive |  | inactive
CC(C)(C)C1CCC(=O)CC1 | inactive |  | inactive | inactive | inactive | inactive | inactive | inactive |  | inactive
CCO[C@@H]1O[C@H](C(COCc2ccccc2)OCc2ccccc2)[C@H](OCc2ccccc2)[C@H]1O (some centres undefined) | inactive |  |  | inactive |  |  | inactive | inactive |  | 
